Source: PubChem BioAssay (National Center for Advancing Translational Sciences (NCATS))
This is a sample that favours compounds with a hit; in the whole collection about 5.6% have one here.
PKM2 act: PKM2 (human) enzyme activation. purified PKM2, Kinase-Glo ATP luminescence, activation; response scale: 0% is enzyme alone, no compound. P14618. 260,000 tested, 0.34% active. Potency, µM (series often up to 57.5 µM), for the others: top-dose activation, most hits filed as activators; also: potency is read from the fitted curve at half-maximal effect; nearly all actives have a fitted effect of over 55% in size
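Purified hPK-M2 (>95%) run at intermediate activity with 0.1 mM ADP and 0.5 mM PEP in 50 mM imidazole pH 7.2, KCl, MgCl2; 1 h room temperature. ATP formed read by Kinase-Glo luminescence; normalized to uninhibited and no-enzyme controls.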
Six1-Eya2 blk: blocks human Six1 binding to Eya2. AlphaScreen GST-Six1/His-Eya2 binding, biochemical; hits give low values. AID 651725. 360,000 tested, 0.56% active. activity change, % (concentration not given with the values); in the data active = activity change below about -65%; inconclusive = mostly about -30% to -63%
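Compounds are tested against tagged Six1 and Eya2 proteins bridged by glutathione donor and nickel acceptor beads; after a one-hour incubation at 37 °C without light, AlphaScreen emission is recorded.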
VP16 counter: Gal4-VP16 reporter inhibition counter-screen | Drosophila S2 Gal4-VP16 UAS-luciferase, luminescence, 20 h | 310,000 tested, 3.5% active | AID 2546 | Potency, µM (top dose mostly 53.6 µM), inactives show at the top dose activity, negative = inhibition, usual class: inhibitors;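 also: Gal4-VP16 expression switched on by copper sulfate through the metallothionein promoter; potency is read from the fitted curve at half-maximal effect; nearly all actives have a fitted effect of over 50% in size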
CtBP-E1A inh: CtBP/E1A binding inhibition. AlphaScreen GST-E1A/His-CtBP binding, 1536-well; hits give low values. activity change, % (test concentration not listed). 340,000 tested, 0.49% active. AID 651724; in the data active = activity change below about -65%; inconclusive = mostly about -30% to -63%
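GST-E1A and His-tagged CtBP (125 nM each as 5X stock) were preincubated with pin-transferred compound for 2 h at 37 °C in the dark, then glutathione donor and nickel acceptor beads were added for 1 h before AlphaScreen reading.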
RORgamma inh: ROR gamma (mouse) transcription inhibition. P51450. Drosophila S2 Gal4-RORgamma UAS-luciferase reporter, 20 h. Potency, µM (series often up to 53.6 µM), for inactives: top-dose activity change, negative = inhibition, hits mostly inhibitors. 310,000 tested, 5.4% active. AID 2551; also: potency is read from the fitted curve at half-maximal effect; nearly all actives have a fitted effect of over 60% in size
Target sequence (P51450 whole entry, looked up, the tested form may be a part): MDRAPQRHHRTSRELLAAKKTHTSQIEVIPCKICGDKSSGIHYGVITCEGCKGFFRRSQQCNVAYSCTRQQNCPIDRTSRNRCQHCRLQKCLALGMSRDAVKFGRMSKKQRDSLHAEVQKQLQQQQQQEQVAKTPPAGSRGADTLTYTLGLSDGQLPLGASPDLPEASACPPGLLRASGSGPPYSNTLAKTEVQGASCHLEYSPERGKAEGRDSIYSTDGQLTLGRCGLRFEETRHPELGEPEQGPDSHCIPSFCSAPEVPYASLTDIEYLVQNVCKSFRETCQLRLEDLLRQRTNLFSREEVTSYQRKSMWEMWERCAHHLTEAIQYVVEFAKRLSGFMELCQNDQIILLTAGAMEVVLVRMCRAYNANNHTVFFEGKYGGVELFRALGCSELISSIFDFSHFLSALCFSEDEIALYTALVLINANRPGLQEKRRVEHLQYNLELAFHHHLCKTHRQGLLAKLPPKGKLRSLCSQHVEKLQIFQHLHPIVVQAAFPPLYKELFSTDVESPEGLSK
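Compounds are pin-transferred onto Drosophila Schneider cells expressing a copper-inducible Gal4–ROR gamma transactivation domain fusion. After 1 hr, copper sulfate is added to 700 uM final; luciferase is read 20 hr later.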
* marks the source's active call; other numbers are inactive results; ? = inconclusive; . = no result given; ! = not active in a repeat; [ ] = dose if it differs, or a comment. Unless noted, calls follow the shape of the dose curve; as a rule, active = well fitted curve in the direction sought with a large enough effect; inconclusive = small, poorly fitted or top-dose-only effect, or another doubt; inactive = no such curve, though single readings can be large; an effect the other way counts as inactive or inconclusive. % is scaled to controls: 0 for no effect and ±100 for the full control effect.

SMILES	PKM2 act	Six1-Eya2 blk	VP16 counter	CtBP-E1A inh	RORgamma inh
CCC(COC)NCc1cn(-c2ccc(OC)cc2)nc1-c1cccc(F)c1 (stereo not drawn)	-2.4%	1.5	-25.2%	1.7	-42.8%
CC1CCC2C(=O)N(c3ccc(C(=O)Oc4cccc5cccnc45)cc3)C(=O)C2C1 (stereo not drawn)	-2.2%	?	3.16µM*	-28.9	6.31µM*
COc1ccc(C2(CNC(=O)c3cccs3)CCOCC2)cc1	0.1%	-7.1	-1.5%	-3.2	16.5%
O=C(Nc1nc(-c2ccc(S(=O)(=O)N3CCCC3)cc2)cs1)c1ccco1	-2.4%	-68.7*	-11.5%	-85.2*	?
O=C(NCc1ccc2c(c1)OCO2)C1CCN(c2nccc(C(F)(F)F)n2)CC1	3.4%	0.2	1.0%	.	-15.1%
Cc1cccc(C(=O)Nc2sc3c(c2C#N)CCCCC3)c1	0.7%	12.6	?	2.1	7.94µM*
COc1ccc(C2/C=C\CN(C(=O)C3CC3)[C@H](Cc3ccccc3)C(=O)N2Cc2ccc(F)cc2)cc1 (stereo partly drawn)	-2.7%	-7.5	-19.7%	-14.7	11.2µM*
COc1ccc(-n2nc3c(N4CCC(C(=O)NCC(C)c5ccccc5)CC4)nnc(C)c3c2C)cc1 (stereo not drawn)	.	-0.5	20µM*	-5.2	-30.5%
O=C(NC(=S)Nc1ccccc1N1CCOCC1)c1ccc(-c2ccccc2F)o1	-8.8%	-26.1	-8.7%	4.3	2.82µM*
O=c1c2c(nc3n1CCS3)c1cc(F)ccc1n2Cc1cc(=O)n2cc(Cl)ccc2n1	-6.1%	1.1	0.3%	0.6	33.0%
O=C(NNc1c(Cl)cccc1Cl)c1c(F)cccc1Cl	8.2%	5.4	-5.4%	7.5	33.8%
CCOc1cc(/C=N/Nc2nc(N3CCCC3)nc(N3CCCC3)n2)ccc1O	?	?	5.01µM*	?	5.62µM*
Cc1cc(C)c(Nc2cc(S(=O)(=O)O)c(N)c3c2C(=O)c2ccccc2C3=O)c(C)c1	-28.3%	-68.0*	?	-88.0*!	-36.8%
CC[C@@]12C(=O)N(c3ccc(OC)cc3)C(=O)N1[C@H](c1cccc(C)c1)[C@@H]1C(=O)N(Cc3ccccc3)C(=O)[C@@H]12	-1.4%	-0.7	-15.4%	0.0	39.3%
COC(=O)N/N=C/c1ccc([N+](=O)[O-])s1	-5.3%	4.0	-22.4%	0.5	-19.0%
CCOC(=O)/C(C#N)=C/c1ccc(OC)c(OC)c1	?	-12.2	0.2%	12.5	-19.2%
COc1cccc(CNC(=O)CN2C(=O)CSc3ccc(S(=O)(=O)N4CCCC4)cc32)c1	-5.1%	-6.2	-8.9%	7.7	6.9%
CC(O)c1cccc2cc(C(O)CNC(C)(C)C)oc12 (stereo not drawn)	.	.	1.5%	.	0.7%
CNC(=S)N/N=C/c1cccc(OCc2ccccc2F)c1	-9.1%	-13.6	4.47µM*	0.9	2.24µM*
Cc1cccc(C)c1OCc1n[nH]c(=S)n1-c1ccccc1	-12.2%	-1.7	?	8.2	1.26µM*
Cc1noc(C)c1-c1ccc2ncnc(N(C)Cc3ccco3)c2c1	.	.	?	.	12.6µM*
Cc1c(C(=O)NC2CCN(Cc3ccccc3)C2)oc2c(Cl)cccc12 (stereo not drawn)	-7.1%	4.0	2.7%	4.2	-15.1%
CCC1Sc2ccc(S(=O)(=O)Nc3ccc(OC)c(OC)c3)cc2NC1=O (stereo not drawn)	.	1.2	8.91µM*	-2.5	?
Clc1cccc(Cl)c1CNc1ccc(N2CCCC2)cc1	9.2%	?	-5.0%	-21.8	-10.3%
CC(=O)N(CN1C(=O)c2ccccc2C1=O)c1cccc(C)c1	-0.7%	10.9	1.8%	-1.6	-19.2%
SMILES	PKM2 act	Six1-Eya2 blk	VP16 counter	CtBP-E1A inh	RORgamma inh
O=C(Nc1ccc(NC(=O)C2CC2)cc1)c1ccco1	.	-4.8	-12.3%	3.8	-29.9%
C=CCn1c(Cc2c[nH]c3ccccc23)n[nH]c1=S	-5.7%	-0.4	-27.2%	11.0	0.0%[10 µM]
Cc1ccccc1C(=O)NC(=S)Nc1sc2c(c1C#N)CCC(C)C2 (stereo not drawn)	0.9%	-5.5	?	-5.7	7.94µM*
Cc1nc2c(-c3ccccc3)c(C)[nH]n2c(=O)c1Cc1ccccc1	0.1%	?	7.08µM*	.	2.82µM*
O=C(O)c1ccc(NC(=S)NC(NC(=O)c2ccco2)C(Cl)(Cl)Cl)cc1 (stereo not drawn)	0.2%	1.6	-5.0%	-0.8	0.9%
CCSc1nnc(NC(=O)c2cccc(S(=O)(=O)N(C)c3ccc(C)cc3)c2)s1	0.6%	-0.4	?	1.5	15.8µM*
Cc1ccc2c(c1)-c1nc3ccccc3cc1C2=NC1CCCCC1	-9.4%	1.2	?	3.5	-2.0%
CCOC(=O)c1c(-c2ccc(C)o2)csc1NC(=O)COC(=O)c1ccc(NC(N)=O)cc1	?	4.3	2.3%	-6.0	-0.7%
NC(=O)c1cnccc1C=Cc1ccccc1	.	-2.9	.	6.4	.
COc1ccccc1-c1cc(C(F)(F)F)nc(S(=O)(=O)CCCC(=O)Nc2cccnc2Cl)n1	.	6.3	8.91µM*	0.2	3.98µM*
S=C(NCC1(c2ccccc2)CCCC1)Nc1ccccc1	.	-0.3	6.31µM*	-5.0	1.58µM*
O=[N+]([O-])c1ccccc1/C=N\N1CCN(c2ccccc2)CC1	-6.4%	?	-1.4%	.	30.4%
C=C(C)COc1ccc(-c2n[nH]c(C)c2-c2ccc(OC)c(OC)c2)c(O)c1	2.6%	-8.9	7.08µM*	-8.7	1.41µM*
c1cncc(-c2nc(NCCCn3ccnc3)c3ccccc3n2)c1	2.9%	-72.7*	7.0%	-11.0	-15.6%
Cc1nc(NC(=O)CSc2nc(N)cc(N)n2)sc1C	4.0%	1.4	-3.0%	0.7	5.7%
O=C(CSc1nc2ccccc2s1)CSc1nc2ccccc2s1	-4.6%	3.5	-15.8%	-13.9	-86.4%
O=C(N/N=C/c1ccoc1)c1cc(Br)ccc1O	-0.6%	-14.3	3.98µM*	-1.3	3.55µM*
Nc1nc(-c2cc(O)ccc2[N+](=O)[O-])cc(-c2ccccc2)c1[N+](=O)[O-]	-1.8%[11.5 µM]	?	12.6µM*	?	?
CC1(C)CCC[C@@](C)([C@H]2CC[C@]3(C)[C@@H]2[C@H](O)CC2[C@@]4(C)CC[C@H](O)C(C)(C)[C@@H]4[C@@H](O)C[C@]23C)O1 (stereo partly drawn)	.	.	5.2%	.	?
N#C/C(=C\c1cn(CCOc2ccccc2)c2ccccc12)C(=O)NCc1cccs1	-5.3%	-1.9	-30.0%	22.3	0.0%
CCCCCCCCCCCCCCCC(=O)OCC(COP(=O)(O)OCC[N+](C)(C)C)OC(=O)CCCCCCCCCCCCCCC (stereo not drawn)	.	.	7.5%	.	-2.1%
Cc1cc2nc3ccc(=[N+](C)C)cc-3sc2cc1N	-12.3%	?	35.5µM*	71.9	?
COCCn1c(N)c(N(Cc2ccccc2)C(=O)Cc2c(Cl)cccc2Cl)c(=O)[nH]c1=O	4.8%	3.6	-6.0%	5.0	-1.3%
COc1ccc2ccccc2c1C1CC(=O)N2CN(Cc3ccco3)CSC2=C1C#N (stereo not drawn)	-1.5%	-0.1	?	-3.3	10µM*
CN1CCc2c(sc(NC(=O)c3cc4cc([N+](=O)[O-])ccc4s3)c2C(N)=O)C1	1.3%	.	3.16µM*	.	5.62µM*
Cc1cc(=O)n(C)c2ccc(S(=O)(=O)N3CCOCC3)cc12	-2.6%	2.1	-2.2%	.	-9.7%
